Some test systems named below: T-47D breast; BT-549 breast; MDA-MB-435 melanoma; SW-620 colon; MCF7 breast; HCT-116 colon; HCC-2998 colon; KM12 colon.
What all share (assay): NCI-60 one-dose screen, 48 h (100 = growth as untreated, 0 = no growth, -100 = all killed)
Common to all, as to conditions: 10 µM unless noted

The structures appear in SMILES notation. This is part of a sample that, as a whole, favours compounds with a hit. Of some 83,000 tested, about 20% had one in any assay.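 Assay: single dose, 48 h. Readout: percent growth (0 = no net growth; negative = cell death). Active: <10.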 Unmarked numbers belong to inactive results. The source made the active and inactive calls.

`N[C@H]1CCC[C@@H]1NCCCCN1C(=O)c2cccc3cccc(c23)C1=O`: the growth in the assay with T-47D breast is 82.6%; with BT-549 breast it was 74.1%; in the assay on MDA-MB-435 melanoma it was 89.5%; in the assay on SW-620 colon, 30%; in the assay with MCF7 breast, 52.8%; in the assay on HCT-116 colon, 32%. Besides, the growth in the assay with HCC-2998 colon was 53.9%; in the assay on KM12 colon, 48.4%.

For the compound `C=C(C=O)[C@@H]1CC=C(C=O)CC1`, the growth is -27.7% (active) in the assay on T-47D breast; -18.9% (active) in the assay on BT-549 breast; -31.4% (active) in the assay on MDA-MB-435 melanoma; -25.7% (active) with SW-620 colon; -17.3% (active) with MCF7 breast; 5.92% (active) in the assay with HCT-116 colon. Moreover, the growth with HCC-2998 colon is -30% (active); with KM12 colon it was -36.6% (active).

On to `O=S(=O)(NCCNc1cc(-c2c(-c3cccc(O)c3)nc3sccn23)ccn1)c1ccc(Cl)cc1`, for which the growth in the assay on T-47D breast is 26%; with BT-549 breast, 50.2%; in the assay on MDA-MB-435 melanoma it was 24.8%; in the assay with SW-620 colon, 89.2%; in the assay with MCF7 breast, 47.8%; in the assay with HCT-116 colon, 57.4%. In addition, the results for the growth in the assay with HCC-2998 colon and in the assay with KM12 colon were 102% and 59.6%, respectively.

`Cc1nc(Nc2ccc(NC(=S)Nc3ccccc3)cc2)nc2nc(Nc3ccc(S(=O)(=O)O)cc3)[nH]c(=O)c12`: the growth with T-47D breast was 87.3%; in the assay with BT-549 breast, 61%; with MDA-MB-435 melanoma it was 105%; in the assay with SW-620 colon, 116%; with MCF7 breast, 102%; in the assay on HCT-116 colon, 103%. Further, the growth was 118% with HCC-2998 colon and 120% with KM12 colon.

As for `Cc1nc(Nc2ccc(S(=O)(=O)Nc3cc(C)on3)cc2)c2ccccc2n1`, the growth in the assay on T-47D breast was 89.1%; with BT-549 breast, 120%; in the assay with MDA-MB-435 melanoma, 101%; with SW-620 colon, 109%; in the assay with MCF7 breast, 91.9%; in the assay with HCT-116 colon, 109%. Moreover, the results for the growth in the assay on HCC-2998 colon and in the assay on KM12 colon were 107% and 103%, respectively.

Turning to `O=C(Nc1ccc(N2CCCCC2)c(Cl)c1)c1ccc(Br)o1`, the growth in the assay with T-47D breast is 63%; in the assay with BT-549 breast it was 81.2%; with MDA-MB-435 melanoma, -95.4% (active); with SW-620 colon, 74.2%; in the assay on MCF7 breast, 49.9%; with HCT-116 colon it was 84.3%. In addition, the growth in the assay on HCC-2998 colon was 111%; in the assay on KM12 colon, 70.1%.

Turning to `CC/C=C/[C@@H]1C=C[C@@H]2CCC[C@H]2[C@@H]1CC[C@H](O)[C@H](C)N`, the growth was -45.4% (active) in the assay on T-47D breast; 85.9% in the assay on BT-549 breast; -89.3% (active) with MDA-MB-435 melanoma; -67.2% (active) with SW-620 colon; -85.8% (active) in the assay on MCF7 breast; -76.2% (active) in the assay with HCT-116 colon. For the same compound, the growth was -88.6% (active) in the assay on HCC-2998 colon and -85.1% (active) with KM12 colon.

With `CC(/C=N/NC(=O)c1cc(-c2ccco2)[nH]n1)=C\c1ccccc1`, the growth with T-47D breast was 96.6%; in the assay on BT-549 breast, 101%; with MDA-MB-435 melanoma, 89.9%; in the assay with SW-620 colon it was 101%; in the assay on MCF7 breast, 99.8%; with HCT-116 colon it was 99.3%. For the same compound, the growth is 106% with HCC-2998 colon and 93.9% with KM12 colon.

With `Clc1ccc(-c2cn(-c3ccccc3)c(-c3ccccc3)n2)cc1`, the growth with T-47D breast is 56.7%; in the assay on BT-549 breast, 62.9%; in the assay on MDA-MB-435 melanoma it was 87.7%; with SW-620 colon, 66.7%; in the assay on MCF7 breast, 9.74% (active); in the assay with HCT-116 colon, 27.2%. Moreover, the growth is 97.6% with HCC-2998 colon and 53.6% with KM12 colon.

On to `NC(=O)c1c(NC(=O)c2ccccn2)sc2c1CCC(=O)C2`, for which the growth with T-47D breast is 5.3% (active); in the assay with BT-549 breast, 5.57% (active); with MDA-MB-435 melanoma, 21.3%; in the assay with SW-620 colon it was 14.7%; with MCF7 breast, 39.1%; in the assay with HCT-116 colon, 9.08% (active). Also, the values for the growth with HCC-2998 colon and in the assay on KM12 colon were 81% and 6.82% (active), respectively.

Take `CSc1nc(N)c(CNC(C)c2ccccc2)c(=O)n1C` (configuration not stated): the growth with T-47D breast was 97.2%; with BT-549 breast, 96.1%; in the assay on MDA-MB-435 melanoma, 98.4%; in the assay with SW-620 colon, 107%; with MCF7 breast it was 93.5%; in the assay with HCT-116 colon it was 92.2%. The growth with HCC-2998 colon is 101%; in the assay with KM12 colon, 106%.

In the case of `O=C1CCC(N2C(=O)c3cccc(NCCCC4CCN(CCNC(=O)c5cc6c(o5)C(=O)c5ccccc5C6=O)CC4)c3C2=O)C(=O)N1` (configuration not stated), the growth in the assay with T-47D breast is -5.59% (active); in the assay with BT-549 breast, -96.2% (active); in the assay with MDA-MB-435 melanoma it was -97.1% (active); in the assay on SW-620 colon, -77.9% (active); in the assay with MCF7 breast it was -65.4% (active); with HCT-116 colon it was -56.9% (active). For the same compound, the growth with HCC-2998 colon is -96% (active); in the assay on KM12 colon, -79.2% (active).

With `CNC(=O)c1cc(Oc2ccc3nc(NC(=O)Nc4cc(C(F)(F)F)cc(C(F)(F)F)c4)sc3c2)ccn1`, the growth in the assay with T-47D breast is -39.6% (active); in the assay on BT-549 breast, -46.9% (active); in the assay on MDA-MB-435 melanoma, -13.6% (active); with SW-620 colon, -36.1% (active); in the assay on MCF7 breast, 0.0531% (active); with HCT-116 colon it was -56.1% (active). The growth with HCC-2998 colon was 5.71% (active); with KM12 colon, -14.7% (active).

On to `O=[N+]([O-])c1ccc(-c2cc3c(Nc4ccc(Sc5nc6ccccc6s5)c(Cl)c4)ncnc3s2)cc1`, for which the growth was 37.1% with T-47D breast; 87.6% with BT-549 breast; 30.8% in the assay on MDA-MB-435 melanoma; 49.5% with SW-620 colon; 16.2% with MCF7 breast; 11.9% in the assay with HCT-116 colon. For the same compound, the figures for the growth with HCC-2998 colon and with KM12 colon were 49.7% and 35.1%, respectively.

For the origin of these results see PubChem BioAssay (NCI).
